Source: PubChem BioAssay AID1851 (National Center for Advancing Translational Sciences (NCATS), 2009)
“And” between values parts separate entries of the source, which are not always exact repeats. Equal values may be shown once. The campaign covered roughly 16,000 compounds. About 4,000 (25%) were called active. About 26% were inconclusive and are not listed. The call rests on the fitted dose curve; in most records, active means well fitted curve in the direction sought with a large enough effect; inconclusive means small, poorly fitted or top-dose-only effect, or effect the other way; inactive means no such curve, though single readings can be large or run the other way. The list is a sample of the results.

Target: Cytochrome P450 2C9 (Homo sapiens) (UniProt P11712)
Sequence (P11712 whole entry, looked up): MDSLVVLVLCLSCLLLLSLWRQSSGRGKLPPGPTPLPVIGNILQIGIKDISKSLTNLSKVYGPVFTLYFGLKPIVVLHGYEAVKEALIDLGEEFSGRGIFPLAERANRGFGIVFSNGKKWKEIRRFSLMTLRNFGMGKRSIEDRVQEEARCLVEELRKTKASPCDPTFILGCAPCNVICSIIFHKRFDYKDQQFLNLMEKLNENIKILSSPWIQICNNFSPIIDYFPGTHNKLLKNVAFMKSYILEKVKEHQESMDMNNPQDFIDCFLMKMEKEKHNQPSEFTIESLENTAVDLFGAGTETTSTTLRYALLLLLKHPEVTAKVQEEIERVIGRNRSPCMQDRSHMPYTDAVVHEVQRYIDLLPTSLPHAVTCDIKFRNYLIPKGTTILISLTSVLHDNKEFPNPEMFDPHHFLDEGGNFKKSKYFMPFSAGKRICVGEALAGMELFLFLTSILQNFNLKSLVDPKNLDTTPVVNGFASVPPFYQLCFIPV
Assay: Cytochrome panel assay with activity outcomes
Settings: recombinant CYP, pro-luciferin dealkylation, luminescence, p450-cyp2c9; series mostly up to 57.1 µM
On the % scale 0 is the no-effect control and ±100 the full control effect.

activity, negative = inhibition, inactive:
c1ccc2c(c1)C(=Nc1ccc(N=C3c4ccccc4-c4ccccc43)cc1)c1ccccc1-2 -2.68% [at 11.4 µM]
CN(C)c1ccc(-c2cncnc2NCc2cccs2)cc1 -23.6% [at 2.29 µM]
Nc1cc(C(=O)O)[nH]c(=O)n1 7.9% [at 11.4 µM]
CCCCNc1nc(SC)nc2nc[nH]c12 -18.3% [at 11.4 µM]
COc1ccc(C(Cl)=C(c2ccc(OC)cc2)c2ccc(OC)cc2)cc1 12.9% [at 25.6 µM]
CN(C)Cc1ccccc1-c1nc(N(C)Cc2ccco2)c2ccccc2n1 11.9% [at 2.29 µM]
C[C@H](C(=O)c1ccncc1)c1ccccn1 -11.4% [at 11.4 µM]
C[C@@H]1NCC[C@H](CC(=O)O)[C@H]1CC(=O)O -13.5% [at 11.4 µM]
C[C@]12CC[C@H]3c4ccc(O)cc4CC[C@@H]3[C@H]1C/C(=N/O)[C@H]2O 21.3% [at 11.4 µM]
COc1ccc(COC(=O)N/N=C2/C[C@@H](O)[C@@H](O)[C@@H]3[C@H]4C(=O)N(c5ccc(F)cc5F)C(=O)[C@@H]4CC[C@@H]23)cc1 -15.8% [at 11.4 µM]
c1ccc2c(c1)c1ccccc1n2Cn1c2ccccc2c2ccccc21 -11.7% [at 11.4 µM]
CC(=O)NCCNc1ncnc2ccc(-c3c(C)noc3C)cc12 27.1% [at 2.29 µM]
C[C@@H]1/C=C\CC(=O)OC[C@H](C)C(=O)N[C@@H](Cc2ccccc2)C(=O)OC1 10.4% [at 11.4 µM]
CC(=O)NCCNc1ncncc1-c1ccccc1CN(C)C 4.96% [at 2.29 µM]
C[C@H]1COC(=O)[C@H]2CCCN2C(=O)[C@@H](C)COC(=O)[C@H](Cc2ccccc2)NC1=O 13.4% [at 11.4 µM]
CSc1nnnc2ccccc12 14.9% [at 11.4 µM]
COc1cccc(-c2ccc3ncnc(N4CCOCC4)c3c2)c1 -6.77% [at 2.29 µM]
COc1cccc([C@H](O)Cn2cc(-c3cccc(CON=C(C)C)c3)nn2)c1 -2.7% [at 11.4 µM]
O=C(CSc1nc2ccccc2c2ccccc12)c1ccccc1 -1.33% [at 11.4 µM]
CN(C)c1ncnc2ccc(-c3ccoc3)cc12 -6.22% [at 2.29 µM]
Clc1ccccc1-c1nc(NCc2cccnc2)c2ccccc2n1 -14.1% [at 2.29 µM]
CO[C@H]1COC(=O)C/C=C\[C@@H](C)[C@H](OC)COC(=O)CCC[C@@H]1C 9.38% [at 11.4 µM]
CC(=O)NCCNc1ccnc(-c2ccccc2C(F)(F)F)n1 9.95% [at 2.29 µM]
C#CCCCO/N=C1/C[C@@H](O)[C@@H](O)[C@@H]2[C@@H]3C(=O)N(C4CCCCC4)C(=O)[C@H]3CC[C@H]12 6.11% [at 11.4 µM]

AC50, active:
CN(Cc1ccccc1)c1nc(-c2ccc([N+](=O)[O-])cc2)nc2ccccc12 0.501 µM
Fc1ccc(COc2ccc(Br)cc2CNCc2ccncc2)cc1 3.98 µM
O=C(Nc1nnc(SCc2ccc(Cl)cc2Cl)s1)C1COc2ccccc2O1 (stereo not given) 7.08 µM
COC(=O)c1[nH]c2cc(OC)ccc2c1NC(=O)c1ccc2c(c1)OCO2 3.55 µM
CCc1c(O)nc2sc3ccccc3n2c1=O 3.16 µM
COc1ccc(CCN2C(=O)C(O)=C(C(=O)c3ccco3)C2c2cccs2)cc1OC (stereo not given) 1.41 µM
COCCn1c(=O)[nH]c2cc(C(=O)N3CCN(c4ccccc4OC)CC3)ccc2c1=O 7.94 µM
O=C(CCc1ccc(S(=O)(=O)NC2CCCCC2)cc1)N(Cc1ccccc1)Cc1ccccc1 1 µM
COCCn1c(=O)c(CCc2ccccc2)nc2cnc(Oc3cccc(Cl)c3)nc21 1 µM
Cc1ccc(-c2nnc(C)c(N3CC(C)OC(C)C3)n2)cc1 (stereo not given) 17.8 µM
CN(C)c1ncc2nc(CCc3ccccc3)c(=O)n(C3CC3)c2n1 12.6 µM
CCCCCOC(=O)CSc1nnc(-c2ccccc2)c(=O)[nH]1 2 µM
COC(=O)c1cccc(NC(=O)Nc2ccc(Cl)c(Cl)c2)c1 2.51 µM
CSc1nsc(/C=C/Nc2ccc(Cl)cc2)c1C#N 2.24 µM
O=C(Nc1ccccc1)OCc1cc(-c2ccc(Cl)cc2)on1 2.82 µM
CC1(C)SC(=S)N(NC(=O)Nc2ccccc2)C1N(O)C(=O)Nc1ccccc1 (stereo not given) 10 µM
CN(CCCNC(=O)c1cccn2c(=O)c3ccccc3nc12)Cc1ccccc1 17.8 µM
N#C/C(=N\O)c1nc(-c2ccccc2)cs1 22.4 µM
CCNc1ncc2nc(-c3ccccc3)c(=O)n(C)c2n1 12.6 µM
O=C(Nc1nc2ccccc2n1Cc1ccccc1)c1ccc(COc2ccccc2[N+](=O)[O-])o1 2 µM
COCCNC(=O)c1onc(CSc2cccc(Cl)c2)c1C(=O)O 3.98 µM
CCOC(=O)c1c2ccc(OCC(=O)N/N=C/c3ccc(Cl)cc3)cc2n2ccccc12 6.31 µM
O=C(CSCc1ccccc1Cl)NNC(=S)Nc1ccccc1 2.51 µM
Cc1cccc2c(SCC(=O)NCC3CCCO3)nc(-c3ccc(F)cc3)nc12 (stereo not given) 3.98 µM
Cc1nn(C(C)C(=O)Nc2ccc(Cl)cn2)c(C)c1[N+](=O)[O-] (stereo not given) 14.1 µM
O=C(CSc1nnc(CNc2ccc(F)cc2)o1)N1c2ccccc2Sc2ccccc21 4.47 µM
O=C(NC(=S)N(Cc1ccccc1)Cc1ccccc1)c1ccccc1F 0.891 µM
CCCCOc1ccc(CNn2c(C)nc3ccccc3c2=O)cc1 4.47 µM
O=C(c1[nH]o[n+](=O)c1C(=O)c1csc2ccccc12)c1csc2ccccc12 1.58 µM
COC(=O)c1cc(NS(=O)(=O)c2ccc(N3CCCCC3)c([N+](=O)[O-])c2)cc(C(=O)OC)c1 0.631 µM
O=S(=O)(/N=C(\Sc1ccccc1)c1ccccc1)c1ccc(Cl)cc1 3.98 µM
c1cncc(-c2nccc(NCc3cccs3)n2)c1 0.398 µM
COC(=O)c1ccccc1N/C=C1\CCc2c(c(C)nn2-c2ccccn2)C1=O 14.1 µM
c1ccc(SCCc2ccncc2)cc1 1.12 µM and 1.26 µM
CC(/C=N/n1c(-c2cccnc2)n[nH]c1=S)=C\c1ccccc1 10 µM
CCc1ccc(C(CC(=O)c2ccc(Cl)cc2)C(=O)O)cc1 (stereo not given) 10 µM
CCOC(=O)C1CN(S(=O)(=O)c2cccc(C(F)(F)F)c2)c2cc(CC(=O)OC)ccc2O1 (stereo not given) 6.31 µM
CN(C)c1nccc(N(Cc2ccccc2)Cc2ccccc2)c1C#N 2.24 µM

AC50, inactive:
CCCCCCCCN1C(=O)N(C)C(N(O)C(=O)NC)C1(C)C (stereo not given)
CCCCCCN(CCCCCC)C(=O)Cc1c(-c2ccc(Cl)cc2)[nH]c2ccc(Cl)cc12
CN1CCN(CCCNC(=O)C2CCN(c3nnc(-n4cccc4)s3)CC2)CC1
CCOC(=O)C(NC(C)=O)C(OC(C)=O)c1cccc(N(CCO)CCO)c1 (stereo not given)
CCNc1ncc2nc(-c3cc(F)cc(F)c3)c(=O)n(CCOC)c2n1
CC(=O)N1CCC[C@@]2(CCN(Cc3nccs3)C2)C1
CCOC(=O)[C@H](CCc1ccccc1)N[C@@H](C)C(=O)N1CCC[C@H]1C(=O)O
C[C@@H](CN(C)C)CN1c2ccccc2CCc2ccccc21
CCCCC[C@H](CC(=O)NO)C(=O)N[C@@H](C(=O)N1CCC[C@H]1CO)C(C)C
O=C(c1csnn1)N1CCC2(CC1)CCN(c1ccccc1)CC2
Cc1cccc(-n2ncc3c(Nc4c(C)n(C)n(-c5ccccc5)c4=O)ncnc32)c1
COc1ccc(/C=N/NC(=S)NC2CCS(=O)(=O)C2)cc1OC (stereo not given)
Cc1cccc(C)c1NC(=O)C(c1ccccc1)N1CCC1=O (stereo not given)
Cc1ccc(NC(=O)C2CCN(S(C)(=O)=O)CC2)cc1
CN1CCC(=C2c3ccccc3Sc3ccccc32)CC1
C[C@@H]1CCc2cc(F)cc3c(=O)c(C(=O)O)cn1c23
C[N+](C)(C)CCO
CCCn1c(=O)c2c(ncn2C)n(CCC)c1=O
O=C(O)[C@H]1CN(CCCP(=O)(O)O)CCN1
COc1cc(=O)n(C)c2c(OC[C@@H](O)C(C)(C)O)cccc12
COc1cc2ccc(=O)oc2cc1O
Cc1n[nH]c(=S)n1/N=C/c1ccc(Br)o1
NC(=O)OC[C@H](O)COc1ccc(Cl)cc1
C/C(=N\OC(=O)c1ccccc1)c1cc(-c2ccc(Cl)cc2)no1
CCC(=O)Nc1c2c(nc3c1CCC3)CCCC2
CCN1CCC[C@H]1CNC(=O)c1c(OC)ccc(Br)c1OC
CC(C)C[C@H](NC(=O)[C@@H](O)[C@H](N)Cc1ccccc1)C(=O)O
C=CCc1ccccc1OC[C@H](O)CNC(C)C
CC(C)(CS)C(=O)N1CCC[C@H]1C(=O)O
CC(=O)N1CCC[C@@]2(CCN(Cc3ccccc3)C2)C1
CCC1(C)Nc2ccccc2C(=O)N1O (stereo not given)
N[C@H](C(=O)O)c1cc(O)cc(O)c1
CC(=O)Nc1nnc(S(N)(=O)=O)s1
CC(C)OCCCNC(=O)C1CC(=O)N(C2CCCCCCC2)C1 (stereo not given)
COc1ccc(C(=O)NCC(=O)OCc2cccc(Br)c2)cc1
Cn1c(=O)[nH]c(=O)c2c1nc(CN1CCOCC1)n2CCCO
CCCCN(C(=S)Nc1ccccc1)C1CCS(=O)(=O)C1 (stereo not given)
Cc1n[nH]c(=S)n1/N=C/c1ccccc1OCc1ccc(Cl)cc1
